Assay results reported in PubChem BioAssay AID1159580 (chemical genetic matrix, 2015).
In all, about 5,500 compounds went through this assay and about 2,000 (36%) were called active. Inconclusive results (about 18%) are left out. No stated cut-off is given here; in the data, active means normalized growth mostly below about 0.91 (no sharp cut-off); inconclusive means no clear call, values can overlap the other calls; inactive means mostly above about 0.92. The list shows a part of the results.

Test: chemical genetic growth profiling, strain panel (AID 1159580);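 further: tested at 20 µM; growth read once vehicle control cultures reached saturation at 30 °C; 1 = growth at the plate median or of vehicle wells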
Conditions: growth OD

Measured: normalized growth

C=C[C@@](C)(O)CCC1C(=C)CCC2[C@@](C)(CO)CCC[C@]12C (some centres undefined)
inactive: S. cerevisiae deletion strains, locus YJR066W, strain TOR1, stronger effect = lower value 0.868 | S. cerevisiae deletion strains, locus YJR075W, strain HOC1, stronger effect = lower value 1.05 | S. cerevisiae deletion strains, locus YKL068W, stronger effect = lower value 1.02 | S. cerevisiae deletion strains, locus YKL085W, strain MDH1 (second series), stronger effect = lower value 0.994 | S. cerevisiae deletion strains, locus YKL085W, strain MDH1, stronger effect = lower value 0.994 | S. cerevisiae deletion strains, locus YKL160W, strain elf1, stronger effect = lower value 0.966 | S. cerevisiae deletion strains, locus YKL190W, strain CNB1, stronger effect = lower value 1.06 | S. cerevisiae deletion strains, locus YKR001C, strain vps1, stronger effect = lower value 1 | S. cerevisiae deletion strains, locus YKR026C, strain gcn3, stronger effect = lower value 1.08 | S. cerevisiae deletion strains, locus YKR091W, strain srl3, stronger effect = lower value 1.07 | S. cerevisiae deletion strains, locus YLL001W, strain dnm1, stronger effect = lower value 0.935 | S. cerevisiae deletion strains, locus YLL026W, stronger effect = lower value 1.03 | S. cerevisiae deletion strains, locus YLR027C, strain aat2, stronger effect = lower value 0.997 | S. cerevisiae deletion strains, locus YLR039C, strain RIC1, stronger effect = lower value 0.868 | S. cerevisiae deletion strains, locus YLR058C, strain SHM2, stronger effect = lower value 1 | S. cerevisiae deletion strains, locus YLR102C, strain apc9, stronger effect = lower value 1.05 | S. cerevisiae deletion strains, locus YLR113W, strain HOG1, stronger effect = lower value 0.891 | S. cerevisiae deletion strains, locus YLR221C, strain rsa3, stronger effect = lower value 0.982 | S. cerevisiae deletion strains, locus YLR258W, strain gsy2, stronger effect = lower value 1 | S. cerevisiae deletion strains, locus YLR268W, strain sec22, stronger effect = lower value 0.959 | S. cerevisiae deletion strains, locus YLR320W, strain mms22, stronger effect = lower value 0.98 | S. cerevisiae deletion strains, locus YLR330W, strain CHS5, stronger effect = lower value 1.05 | S. cerevisiae deletion strains, locus YLR342W, strain FKS1 (second series), stronger effect = lower value 0.883 | S. cerevisiae deletion strains, locus YLR342W, strain FKS1, stronger effect = lower value 0.999 | S. cerevisiae deletion strains, locus YLR370C, strain arc18, stronger effect = lower value 1.04 | S. cerevisiae deletion strains, locus YLR418C, strain cdc73, stronger effect = lower value 1.07 | S. cerevisiae deletion strains, locus YML016C, strain PPZ1, stronger effect = lower value 1.04 | S. cerevisiae deletion strains, locus YML032C, strain rad52, stronger effect = lower value 0.912 | S. cerevisiae deletion strains, locus YML120C, strain ndi1, stronger effect = lower value 0.974 | S. cerevisiae deletion strains, locus YML124C, strain tub3, stronger effect = lower value 1.04 | S. cerevisiae deletion strains, locus YMR058W, strain fet3, stronger effect = lower value 0.992 | S. cerevisiae deletion strains, locus YMR078C, strain ctf18, stronger effect = lower value 1.05 | S. cerevisiae deletion strains, locus YMR129W, stronger effect = lower value 1.06 | S. cerevisiae deletion strains, locus YMR205C, strain PFK2, stronger effect = lower value 0.969 | S. cerevisiae deletion strains, locus YMR223W, strain ubp8, stronger effect = lower value 0.995 | S. cerevisiae deletion strains, locus YMR231W, strain pep5, stronger effect = lower value 1.05 | S. cerevisiae deletion strains, locus YMR263W, strain SAP30, stronger effect = lower value 1.07 | S. cerevisiae deletion strains, locus YMR307W, strain GAS1, stronger effect = lower value 0.91 | S. cerevisiae deletion strains, locus YNL067W, strain RPL9B, stronger effect = lower value 0.979 | S. cerevisiae deletion strains, locus YNL071W, strain lat1, stronger effect = lower value 1 | S. cerevisiae deletion strains, locus YNL153C, strain GIM3, stronger effect = lower value 0.971 | S. cerevisiae deletion strains, locus YNL183C, strain NPR1, stronger effect = lower value 0.842 | S. cerevisiae deletion strains, locus YNL209W, strain ssb2, stronger effect = lower value 0.984 | S. cerevisiae deletion strains, locus YNL233W, strain BNI4, stronger effect = lower value 1.07 | S. cerevisiae deletion strains, locus YNL248C, strain rpa49, stronger effect = lower value 0.983 | S. cerevisiae deletion strains, locus YNL250W, strain rad50, stronger effect = lower value 0.995 | S. cerevisiae deletion strains, locus YNL271C, strain bni1, stronger effect = lower value 1 | S. cerevisiae deletion strains, locus YNL307C, strain MCK1, stronger effect = lower value 1.03 | S. cerevisiae deletion strains, locus YNL322C, strain KRE1 (second series), stronger effect = lower value 0.933 | S. cerevisiae deletion strains, locus YNR049C, strain mso1, stronger effect = lower value 1.06 | S. cerevisiae deletion strains, locus YNR052C, strain pop2, stronger effect = lower value 0.929 | S. cerevisiae deletion strains, locus YOL006C, strain TOP1, stronger effect = lower value 0.948 | S. cerevisiae deletion strains, locus YOL012C, strain htz1 1.69 | S. cerevisiae deletion strains, locus YOL147C, strain pex11, stronger effect = lower value 1.04 | S. cerevisiae deletion strains, locus YOR001W, strain rrp6, stronger effect = lower value 0.986 | S. cerevisiae deletion strains, locus YOR061W, strain CKA2, stronger effect = lower value 0.955 | S. cerevisiae deletion strains, locus YOR069W, strain VPS5, stronger effect = lower value 1.02 | S. cerevisiae deletion strains, locus YOR070C, strain gyp1, stronger effect = lower value 0.982 | S. cerevisiae deletion strains, locus YOR080W, strain dia2, stronger effect = lower value 1.01 | S. cerevisiae deletion strains, locus YOR083W, strain WHI5, stronger effect = lower value 0.939 | S. cerevisiae deletion strains, locus YOR106W, strain vam3, stronger effect = lower value 0.933 | S. cerevisiae deletion strains, locus YOR136W, strain idh2, stronger effect = lower value 1.01 | S. cerevisiae deletion strains, locus YOR144C, strain elg1, stronger effect = lower value 0.989 | S. cerevisiae deletion strains, locus YOR265W, strain rbl2, stronger effect = lower value 1.03 | S. cerevisiae deletion strains, locus YOR270C, strain vph1, stronger effect = lower value 0.839 | S. cerevisiae deletion strains, locus YOR290C, strain snf2, stronger effect = lower value 0.916 | S. cerevisiae deletion strains, locus YOR316C, strain cot1, stronger effect = lower value 1.06 | S. cerevisiae deletion strains, locus YPL051W, strain arl3, stronger effect = lower value 0.935 | S. cerevisiae deletion strains, locus YPL078C, strain atp4, stronger effect = lower value 0.939 | S. cerevisiae deletion strains, locus YPL240C, strain hsp82, stronger effect = lower value 1.06 | S. cerevisiae deletion strains, locus YPL256C, strain CLN2, stronger effect = lower value 0.915 | S. cerevisiae deletion strains, locus YPR141C, strain kar3, stronger effect = lower value 1.07 | S. cerevisiae deletion strains, locus YPR163C, strain tif3, stronger effect = lower value 0.977 | S. cerevisiae deletion strains, locus YPR167C, strain met16, stronger effect = lower value 1.01 | S. cerevisiae deletion strains, strain wtn01, stronger effect = lower value 0.945 | S. cerevisiae strains, strain wild type, stronger effect = lower value 1
active: S. cerevisiae deletion strains, locus YKL009W, strain mrt4, stronger effect = lower value 0.776 | S. cerevisiae deletion strains, locus YLL041C, strain sdh2, stronger effect = lower value 1.08 [resistant] | S. cerevisiae deletion strains, locus YLR262C, strain YPT6 (second series), stronger effect = lower value 0.733 | S. cerevisiae deletion strains, locus YLR357W, strain rsc2, stronger effect = lower value 1.16 [resistant] | S. cerevisiae deletion strains, locus YLR371W, strain rom2, stronger effect = lower value 1.12 [resistant] | S. cerevisiae deletion strains, locus YLR384C, strain iki3, stronger effect = lower value 1.09 [resistant] | S. cerevisiae deletion strains, locus YMR125W, strain sto1, stronger effect = lower value 1.13 [resistant] | S. cerevisiae deletion strains, locus YNL298W, strain CLA4, stronger effect = lower value 0.88 | S. cerevisiae deletion strains, locus YOR184W, strain ser1, stronger effect = lower value 0.679 | S. cerevisiae deletion strains, locus YOR231W, strain MKK1, stronger effect = lower value 0.85 | S. cerevisiae deletion strains, locus YPL106C, strain sse1, stronger effect = lower value 1.22 [resistant] | S. cerevisiae deletion strains, locus YPL241C, strain CIN2, stronger effect = lower value 1.07 [resistant] | S. cerevisiae deletion strains, locus YPR119W, strain clb2, stronger effect = lower value 1.07 [resistant]
